Results: the supplement of paper PMC6089552
Out of some 3,200 compounds screened, about 300 (9.4%) showed activity. The entries come from a sample that favours actives as a whole.

Test system: A673/TR/shEF
Assay: cell viability (LOESS-normalised, relative to median of negative controls) (log2 ratio); higher = more viable cells (less compound effect), active = hit call of the paper (over 3 MAD below the median)
Settings: treatment time: 72 h
Method in brief: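 For three days, A673/TR/shEF Ewing sarcoma cells in 384-well plates (1,500 per well) were treated with library compounds at two or more concentrations or with DMSO controls, after doxycycline had been added or withheld 24 h beforehand to induce EWS-FLI1 shRNA knockdown. Viability was read by CellTiter-Glo luminescence on an Envision reader. The data were LOESS-corrected per plate, divided by the median of negative controls and log2-transformed.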

[1] = 0.25 µM, library screen: screen1, EWS-FLI1 expression: high (no doxycycline)
[2] = 0.25 µM, library screen: screen1, EWS-FLI1 expression: low (doxycycline-induced shRNA knockdown)
[3] = 2.5 µM, library screen: screen1, EWS-FLI1 expression: high (no doxycycline)
[4] = 2.5 µM, library screen: screen1, EWS-FLI1 expression: low (doxycycline-induced shRNA knockdown)
[5] = 0.25 µM, library screen: screen2, EWS-FLI1 expression: high (no doxycycline)
[6] = 0.25 µM, library screen: screen2, EWS-FLI1 expression: low (doxycycline-induced shRNA knockdown)
[7] = 2.5 µM, library screen: screen2, EWS-FLI1 expression: high (no doxycycline)
[8] = 2.5 µM, library screen: screen2, EWS-FLI1 expression: low (doxycycline-induced shRNA knockdown)
[9] = 0.103 µM, library screen: screen3, EWS-FLI1 expression: high (no doxycycline)
[10] = 0.103 µM, library screen: screen3, EWS-FLI1 expression: low (doxycycline-induced shRNA knockdown)
[11] = 0.308 µM, library screen: screen3, EWS-FLI1 expression: high (no doxycycline)
[12] = 0.308 µM, library screen: screen3, EWS-FLI1 expression: low (doxycycline-induced shRNA knockdown)
[13] = 0.926 µM, library screen: screen3, EWS-FLI1 expression: high (no doxycycline)
[14] = 0.926 µM, library screen: screen3, EWS-FLI1 expression: low (doxycycline-induced shRNA knockdown)
[15] = 2.8 µM, library screen: screen3, EWS-FLI1 expression: high (no doxycycline)
[16] = 2.8 µM, library screen: screen3, EWS-FLI1 expression: low (doxycycline-induced shRNA knockdown)
[17] = 8.3 µM, library screen: screen3, EWS-FLI1 expression: high (no doxycycline)
[18] = 8.3 µM, library screen: screen3, EWS-FLI1 expression: low (doxycycline-induced shRNA knockdown)
[19] = 25 µM, library screen: screen3, EWS-FLI1 expression: high (no doxycycline)
[20] = 25 µM, library screen: screen3, EWS-FLI1 expression: low (doxycycline-induced shRNA knockdown)

Measured: cell viability (log2)

CC(=O)Oc1ccc2c(c1)CCC1C2CCC2(C)C(=O)CCC12 (configuration not stated)
inactive: [1] 0.0434 | [2] -0.0193 | [3] 0.146 | [4] 0.0428

N.N.N.N.N.O.[Ru+2]
inactive: [5] 0.216 | [6] 0.0909 | [7] 0.256 | [8] 0.0639

CCC/C=C/C=C/C1CC(O)C(O)C(=O)C1C=O (configuration not stated)
inactive: [1] -0.0508 | [2] 0.0579 | [3] 0.0447 | [4] 0.105

C=C1CC[C@@H]2[C@H](CC2(C)C)C(=O)CC[C@@H]1O
inactive: [1] 0.0475 | [2] 0.00133 | [3] 0.0814 | [4] 0.0623

C=C1C(C)(C)[C@@]2(Cl)C(Cl)[C@]1(Cl)C(Cl)(Cl)C2(Cl)Cl (some centres not stated)
inactive: [1] 0.0218 | [2] 0.106 | [3] 0.0433 | [4] 0.0358

COc1ccccc1CN1CCN(Cc2ccc(OC)c(OC)c2OC)CC1
inactive: [1] 0.0684 | [2] 0.104 | [3] 0.0567 | [4] 0.0723

CC[C@H]1OC(=O)[C@H](C)[C@@H](O[C@H]2C[C@@](C)(OC)[C@@H](O)[C@H](C)O2)[C@H](C)[C@@H](O[C@@H]2O[C@H](C)C[C@H](N(C)C)[C@H]2O)[C@](C)(O)C[C@@H](C)/C(=N/OCOCCOC)[C@H](C)[C@@H](O)[C@]1(C)O
inactive: [1] 0.13 | [2] 0.107 | [3] 0.122 | [4] 0.103

C/C=C/CC(C)C(O)C1C(=O)NC(CC)C(=O)N(C)CC(=O)N(C)C(CC(C)C)C(=O)NC(C(C)C)C(=O)N(C)C(CC(C)C)C(=O)NC(C)C(=O)NC(C)C(=O)N(C)C(CC(C)C)C(=O)N(C)C(CC(C)C)C(=O)N(C)C(C(C)C)C(=O)N1C (configuration not stated)
inactive: [1] 0.0736 | [2] 0.0415 | [5] 0.25 | [6] 0.127 | [3] 0.0328 | [4] 0.00672 | [7] 0.11 | [8] 0.104

CC(C)(O)[C@@H]1CC[C@](C)([C@H]2[C@@H](O)C[C@@]3(C)[C@@H]4C[C@H](O[C@@H]5O[C@H](CO)[C@@H](O)[C@H](O)[C@H]5O)[C@H]5C(C)(C)[C@@H](O[C@@H]6OC[C@@H](O)[C@H](O)[C@H]6O)CC[C@@]56C[C@@]46CC[C@]23C)O1
inactive: [9] 0.0688 | [10] 0.0886 | [11] 0.0588 | [12] 0.038 | [13] 0.056 | [14] 0.105 | [15] 0.044 | [16] -0.00938 | [17] 0.0806 | [18] 0.0911 | [19] 0.0188 | [20] 0.0301

CC(=O)O[C@H]1CC[C@@]2(C)[C@@H](CC[C@@H]3[C@@H]2CC[C@]2(C)[C@@H]4[C@H](C[C@@H]32)O[C@]2(CC[C@@H](C)CO2)[C@H]4C)C1
inactive: [1] 0.0876 | [2] 0.0708 | [3] 0.176 | [4] 0.151

CC1=C(Cl)C(O)=CC(=O)C12Oc1cc(O)c(Cl)c(C)c1C2=O (configuration not stated)
inactive: [1] 0.0863 | [2] 0.0945 | [3] 0.127 | [4] 0.13

CSCC[C@H](NC=O)C(=O)N[C@@H](Cc1ccccc1)C(=O)O
inactive: [1] 0.0894 | [2] 0.169 | [3] 0.0791 | [4] 0.113

C/C=C(/C)C(=O)O[C@@H]1c2c(ccc3ccc(=O)oc23)OC(C)(C)[C@@H]1OC(C)=O
inactive: [1] -0.0115 | [2] 0.00938 | [3] 0.181 | [4] 0.0803

C[C@@H]1O[C@@H](O[C@H]2[C@H](O[C@H]3CC[C@@]4(C)[C@@H](CC[C@]5(C)[C@@H]4CC=C4[C@@H]6CC(C)(C)CC[C@]6(C(=O)O)CC[C@]45C)[C@]3(C)CO)OC[C@H](O)[C@@H]2O)[C@H](O)[C@H](O)[C@H]1O
inactive: [1] 0.0421 | [2] 0.11 | [3] 0.089 | [4] 0.0617

CC(=O)N1CCN(c2nc(-c3ccccc3)c3cc(Br)ccc3n2)CC1
inactive: [1] 0.0769 | [2] 0.0692 | [3] 0.115 | [4] 0.105

COc1ccccc1/C=C/c1nc(O)c([N+](=O)[O-])c(=O)[nH]1
inactive: [1] 0.123 | [2] 0.138 | [3] 0.0902 | [4] 0.00102

CCOC(=O)c1c[nH]c2ccc(OC)cc2c1=O
inactive: [1] 0.15 | [2] 0.1 | [3] 0.112 | [4] 0.121

CC(C)[C@@H](C)/C=C/[C@@H](C)[C@H]1CC[C@H]2C3=CC=C4C[C@@H](O)CC[C@]4(C)[C@H]3CC[C@]12C
inactive: [1] 0.0837 | [2] 0.11 | [3] 0.0787 | [4] 0.0538

COc1cc(C(=O)OCCCN2CCCN(CCCOC(=O)c3cc(OC)c(OC)c(OC)c3)CC2)cc(OC)c1OC
inactive: [5] 0.105 | [6] 0.0948 | [7] 0.199 | [8] 0.123

COc1cc2c(Oc3ccc4[nH]c(C)cc4c3F)ncnc2cc1OCCCN1CCCC1
inactive: [9] 0.0825 | [10] 0.0561 | [11] 0.034 | [12] 0.013 | [13] 0.0586 | [14] 0.0142 | [15] 0.0459 | [16] 0.0297 | [17] -0.077 | [18] 0.092 | [19] 0.0238 | [20] 0.0041

COc1cc(Nc2c(C#N)cnc3cc(OCCCN4CCN(C)CC4)c(OC)cc23)c(Cl)cc1Cl
inactive: [9] 0.00802 | [10] 0.123 | [11] 0.0466 | [12] 0.063 | [13] 0.0151 | [14] 0.16 | [15] -0.0156 | [16] 0.139 | [17] -0.148 | [18] -0.136
active: [19] -1.59 | [20] -0.647

O=C(O)CSc1nnc(-c2ccc(Cl)cc2Cl)n1-c1ccccc1
inactive: [1] 0.109 | [2] 0.165 | [3] 0.15 | [4] 0.122

COc1c(C(=O)O)ccc2c1CCC(C)(C)O2
inactive: [1] 0.0873 | [2] 0.0519 | [3] 0.206 | [4] -0.0164

CCOc1ccc(C(=O)Nc2ccc(NC(=O)CC)cc2)cc1Cl
inactive: [1] 0.102 | [2] 0.0179 | [3] 0.0812 | [4] -0.0835

CCOc1cc2ncc(C#N)c(Nc3ccc(F)c(Cl)c3)c2cc1NC(=O)/C=C/CN(C)C
active: [15] -0.201 | [16] -0.422 | [19] -1.43 | [20] -0.678
inactive: [9] 0.06 | [10] 0.0264 | [11] 0.0695 | [12] 0.0377 | [13] 0.0744 | [14] -0.098 | [17] -0.14 | [18] -0.477

CCOc1cc2ncc(C#N)c(Nc3ccc(OCc4ccccn4)c(Cl)c3)c2cc1NC(=O)/C=C/CN(C)C
active: [17] -0.204 | [18] -0.529
inactive: [9] 0.0468 | [10] 0.0085 | [11] -0.038 | [12] -0.0155 | [13] -0.0139 | [14] -0.00326 | [15] -0.0436 | [16] -0.282 | [19] -0.035 | [20] -0.415

CCOc1ccc(C(=O)Nc2cccc(OC)c2)cc1Cl
inactive: [1] 0.0358 | [2] 0.0408 | [3] 0.151 | [4] 0.0428

COc1cccc(-n2c(C)c(C(C)=O)c(C(C)=O)c2C)c1
inactive: [1] -0.0313 | [2] 0.00668 | [3] 0.0772 | [4] -0.0891

COc1cc(C(=O)NC2CCCCC2)c([N+](=O)[O-])cc1OC
inactive: [1] 0.122 | [2] 0.0996 | [3] 0.157 | [4] 0.0416

CC(=O)O[C@]1(C(=O)CO)[C@H](C)C[C@H]2[C@@H]3CCC4=CC(=O)C=C[C@]4(C)[C@@]3(F)[C@@H](O)C[C@@]21C
inactive: [1] 0.0305 | [2] -0.118 | [3] 0.0736 | [4] -0.0945

COc1ccc(/C=C(/NC(=O)c2ccccc2)C(=O)N2CCCCCC2)cc1OC
inactive: [1] 0.12 | [2] 0.0586 | [3] 0.088 | [4] 0.085

CC(C(=O)O)[C@H]1CCC2C3CC=C4C[C@@H](O)CC[C@]4(C)C3CC[C@@]21C (some centres not stated)
inactive: [1] 0.0415 | [2] 0.0559 | [3] 0.0699 | [4] -0.0298

CC1(C)CC(=O)C2=C(C1)Nc1ccccc1N(C(=O)Cc1ccc(Cl)cc1)C2c1cccnc1 (configuration not stated)
inactive: [1] 0.0404 | [2] 0.0353 | [3] 0.127 | [4] 0.0963

CC1=C(C(=O)Nc2ccccc2Cl)C(c2ccc(F)cc2)NC(=O)N1 (configuration not stated)
inactive: [1] 0.153 | [2] 0.0871 | [3] 0.0947 | [4] -0.018

CC1(C)CC2C1CCC1(CBr)CCC3C(CC(=O)O)C(=O)OC32C1 (configuration not stated)
inactive: [1] 0.146 | [2] 0.038 | [3] 0.195 | [4] 0.152

CCN(CC)CCNC(=O)c1ccc(N)cc1
inactive: [1] 0.0893 | [2] 0.128 | [5] 0.138 | [6] 0.0499 | [3] 0.121 | [4] 0.267 | [7] 0.308 | [8] 0.0657

CCN(CC)CCNC(=O)c1c(C)[nH]c(/C=C2\C(=O)Nc3ccc(F)cc32)c1C
inactive: [9] 0.0562 | [10] 0.0683 | [11] 0.0856 | [12] 0.0784 | [13] -0.0103 | [14] 0.0749 | [15] -0.00223 | [16] 0.0762 | [17] -0.0922 | [18] 0.071
active: [19] -0.697 | [20] -0.541

CCN(CC)CCNC(=O)c1cc(S(C)(=O)=O)ccc1OC
inactive: [1] 0.0293 | [2] 0.172 | [5] 0.198 | [6] 0.0568 | [3] 0.105 | [4] 0.182 | [7] 0.192 | [8] 0.0888
